Experiments:
Experiment in all cases: PBM binding z-score (relative to random genomic background probes); higher = stronger binding; sequences stand for … in GC…GCGATTGACAGCGTAGAATGAAGG
[1] = tested on: PPARg:RXRa DBDmut IVT, anti-RXR (DBD mutation: RXRa K156A/R161A, NR concentration 270 nM, RXRa partner concentration 90 nM)
How it was run: (§1)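 Random background probes are the reference for binding z-scores. These scores derive from regression-normalized fluorescence on custom Agilent 4×180K protein-binding microarrays incubated 1 h with ligand-free nuclear receptor dimers. Binding was detected with antibodies against each partner (one per run).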

[2] = tested on: PPARg:RXRa IVT, anti-PPARg (NR concentration 270 nM, RXRa partner concentration 90 nM)
How it was run: as §1

[3] = tested on: PPARg DBDmut:RXRa IVT, anti-PPARg (DBD mutation: PPARg1 K132A/R137A, NR concentration 270 nM, RXRa partner concentration 90 nM)
How it was run: as §1

[4] = tested on: PPARg DBDmut IVT, anti-PPARg (DBD mutation: PPARg1 K132A/R137A, NR concentration 270 nM)
How it was run: as §1

[5] = tested on: PPARg homodimer (NR concentration 180 nM)
How it was run: as §1

[6] = tested on: PXR:RXRa (NR concentration 270 nM, RXRa partner concentration 90 nM)
How it was run: as §1

[7] = tested on: PXR homodimer (NR concentration 270 nM)
How it was run: as §1

[8] = tested on: RARa:RXR (NR concentration 270 nM, RXRa partner concentration 90 nM)
How it was run: as §1

[9] = tested on: RARa homodimer (NR concentration 270 nM)
How it was run: as §1

[10] = tested on: RARb:RXRa (NR concentration 270 nM, RXRa partner concentration 90 nM)
How it was run: as §1

[11] = tested on: RARb homodimer (NR concentration 270 nM)
How it was run: as §1

[12] = tested on: RARg:RXRa (NR concentration 270 nM, RXRa partner concentration 90 nM)
How it was run: as §1

[13] = tested on: RARg homodimer (NR concentration 270 nM)
How it was run: as §1

[14] = tested on: RXRa DBDmut IVT, anti-RXR (DBD mutation: RXRa K156A/R161A, NR concentration 90 nM)
How it was run: as §1

[15] = tested on: RXRa homodimer (NR concentration 180 nM)
How it was run: as §1

[16] = tested on: THRa:RXRa (NR concentration 90 nM, RXRa partner concentration 90 nM)
How it was run: as §1

[17] = tested on: THRa homodimer (NR concentration 90 nM)
How it was run: as §1

[18] = tested on: VDR homodimer (NR concentration 270 nM)
How it was run: as §1

Row | Sequence | PBM binding z-score [1] | PBM binding z-score [2] | PBM binding z-score [3] | PBM binding z-score [4] | PBM binding z-score [5] | PBM binding z-score [6] | PBM binding z-score [7] | PBM binding z-score [8] | PBM binding z-score [9] | PBM binding z-score [10] | PBM binding z-score [11] | PBM binding z-score [12] | PBM binding z-score [13] | PBM binding z-score [14] | PBM binding z-score [15] | PBM binding z-score [16] | PBM binding z-score [17] | PBM binding z-score [18]
1 | CCGACTGGGGCAAAGGTTACGATACTCAGTACGA | 4.56 | 6.38 | 0.809 | 0.584 | 4 | 2.51 | -0.536 | 4.39 | -0.413 | 2.57 | 2.03 | 3.68 | 1.78 | 0.541 | 3.62 | 1.81 | -0.139 | -0.301
2 | AGAATGGGGTTATTAAGATCAGGGAATTGCGGTC | 3.63 | 3.26 | 1.44 | 1.55 | 2.23 | 2.44 | 1.82 | 2.78 | 1.71 | 1.77 | 1.53 | 1.85 | 0.796 | 2.11 | 3.5 | 2.6 | 1.56 | 2.41
3 | CAAAGTAGGTCAAGGTCAAAGTCGGTTTGTGCCA | 8.64 | 9.04 | 5.79 | 3.56 | 4.77 | 5.48 | 2.55 | 5.94 | 2.15 | 5.07 | 5.16 | 6.15 | 6.56 | 3.29 | 6 | 4.22 | 3.66 | 4.44
4 | AGTCAAAGTTCAGCACGAGGTAACGTAAAGCACG | -0.116 | 2.28 | 0.538 | 0.124 | 1.92 | 3.35 | 1.01 | 3.13 | 1.12 | 4.66 | 3.59 | 5.19 | 5.78 | 3.52 | 3.51 | 3.78 | 1.13 | 2.3
5 | GGAACTAGGGCAAAGTTGATAGCATCTGTCGACG | 7.94 | 7.8 | 3.88 | 2.6 | 2.98 | -0.217 | -0.423 | 0.0303 | -0.192 | 1.48 | 0.866 | 1.07 | 1.15 | 0.644 | 0.592 | 0.234 | -0.621 | -0.235
6 | ATCGAACGGTCGAGGTGAGTATAGAGAAAGGGAA | -0.731 | 0.523 | 0.835 | -0.166 | 0.13 | -0.26 | -0.544 | -0.1 | -0.343 | 1.19 | 0.591 | 0.56 | 1.16 | -0.533 | 0.211 | 1.06 | 0.0248 | -0.386
7 | TCATATAGGTAATCAGGTGAAAGTCCGTAAGTTA | 5.4 | 5.17 | 1.73 | 1.86 | 1.32 | 0.832 | 0.68 | 1.14 | 1.28 | 0.56 | 0.773 | 0.361 | 0.3 | 1.52 | 0.885 | 1.82 | 1.51 | 0.521
8 | TTTAGTTGGTCAAAGGTCACACACTCGAAATGCG | 4.19 | 7 | 2.09 | 2.08 | 5.45 | 6.21 | 1.61 | 7.55 | 3.28 | 5.17 | 5.1 | 7.25 | 6.17 | 1.17 | 8.07 | 4.04 | 2.03 | 2.6
